Screening data deposited in PubChem by several laboratories.
This is a sample that favours compounds with a hit; in the whole collection about 2.3% have one here.
Shn3 inh set2 = inhibitors of Schnurri-3 3'UTR reporter in osteoblasts; Clone20 osteoblast Shn3 3'UTR firefly luciferase, 24 h; inhibition, % at 12.5 µM; hit rate 0.52% among 360,000;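 active means mean inhibition of at least 75% with every replicate also reaching 75%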;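 further: 0% = median of neutral control wells and 100% = pilot-screen positive control compound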
Gli-Sufu block = blocks Gli-Sufu signaling in a luciferase reporter | AID 588413 | hit rate 0.74% among 340,000 | inhibition, % at 5 µM | Sufu-KO-LIGHT fibroblasts, Gli luciferase reporter luminescence;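 active means inhibition above about 55%, limit read from the data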;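 further: 0% = DMSO-treated cells and 100% = wells with medium but no cells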
697 NFkB inh = inhibitors of the PMA/ionomycin-induced NF-kB reporter in 697 B cells; 697 B-cell NF-kB luciferase reporter, 16 h; inhibition, % at 4 µM; hit rate 0.33% among 330,000; in the data active means inhibition above about 35%
LMP1 NFkB inh = Epstein-Barr LMP1 NF-kappaB reporter inhibition. LMP1-induced NF-kappaB luciferase reporter cells, luminescence. inhibition, % at 12.5 µM. hit rate 0.69% among 350,000; in the data active means inhibition above about 41%;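 further: 0% = neutral control wells and 100% = reference inhibitor control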
Jurkat NFkB inh = lowers PMA/ionomycin-induced NF-kB signal in Jurkat cells. PMA/ionomycin-induced NF-kB luciferase reporter, luminescence. inhibition, % at 4 µM. hit rate 0.53% among 330,000. AID 435003; in the data active means inhibition above about 50%
MITF TRPM1 inh = inhibitors of MITF-driven TRPM1 promoter in melanoma cells; SK-MEL-5 TRPM1 promoter luciferase, 24 h; inhibition, % at 12.5 µM; hit rate 0.83% among 330,000; AID 488899;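 active means mean inhibition across replicates of 60% or more, whatever share of single replicates reaches that level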
Jurkat NFkB conf = lowers PMA/ionomycin-induced NF-kB signal in Jurkat cells | shares compounds with Jurkat NFkB inh | Jurkat NF-kB luciferase, 16 h | inhibition, % at 4 µM | hit rate 27% among 2,700 | AID 435020;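 active means inhibition reaching about 45% at 4 µM in either replicate, limit read from the data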;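 further: plate controls were PMA/ionomycin stimulated DMSO wells for no effect and unstimulated DMSO wells for full effect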
Active calls of the source: *; / = no result given.

SMILES	Shn3 inh set2	Gli-Sufu block	697 NFkB inh	LMP1 NFkB inh	Jurkat NFkB inh	MITF TRPM1 inh	Jurkat NFkB conf
CCOC(=O)c1ccccc1NS(=O)(=O)c1ccc(OCC)cc1	9	2	-88	-14	62*	11	42
CCN1C(=O)c2ccccc2Sc2ccc(C(=O)NCCN3CCOCC3)cc21	13	3	-7	2	-8	/	/
CCN1CCN(C(=O)CCNC(=O)Cn2ccc3ccccc3c2=O)CC1	-4	6	17	3	7	0	/
c1ccc(Nc2nc(-c3ccccc3)ns2)cc1	-99	-85	-228	-42	-190	-86	-154
Cc1ccc(C2=Nc3ccccc3N=C(C(Cl)Cl)C2)cc1	-12	-24	-149	1	-162	17	-91
CCOCC(=O)Nc1c(C(=O)Nc2ccc3c(c2)OCCO3)oc2ccccc12	-73	-139	-117	-42	-193	-89	-92
